Inconclusive results are not listed. Activity calls are given as the source filed them. The call rests on the fitted dose curve; in most records, active means well fitted inhibition curve with a large enough effect; inconclusive means small, poorly fitted or top-dose-only effect; inactive means flat fitted curve, though single readings scatter.
Key:
CRL-7250 = normal cell line; assay: Cytotoxic Profiling of Annotated Libraries Using Quantitative High-Throughput Screening (AID 1296008); settings: Five cell lines viability, CellTiter-Glo ATP luminescence, 48-72 h; max response: hits give low values; on max response: on the % scale 0 is the no-effect control and ±100 the full control effect
Summary of the method: (§1)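 Cytotoxicity was measured as CellTiter-Glo ATP luminescence, read after 10 min at room temperature. Compound treatment of the cells lasted 48 or 72 hr at 37 degrees Celsius in a qHTS format.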

HEK293 = assay: as above; settings: Five cell lines viability, CellTiter-Glo ATP luminescence, 48-72 h; max response: hits give low values
Summary of the method: as §1

HaCat [1] = assay: as above; settings: Five cell lines viability, CellTiter-Glo ATP luminescence, 48-72 h; max response: hits give low values
Summary of the method: as §1

KB-3-1 = assay: as above; settings: Five cell lines viability, CellTiter-Glo ATP luminescence, 48-72 h; max response: hits give low values
Summary of the method: as §1

NIH3T3 [2] = assay: as above; settings: Five cell lines viability, CellTiter-Glo ATP luminescence, 48-72 h; max response: hits give low values
Summary of the method: as §1

HACAT [3] = assay: qHTS assay to identify novel small-molecules to repurpose for Merkel cell carcinoma treatment (AID 1296009); settings: MCC and control cell lines, CellTiter-Glo viability, 72 h; at 44.8 µM (top of the series) unless noted
Summary of the method: (§2)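 Cell viability measured by CellTiter-Glo following 72 hr compound treatment at 37 degree celsius, with NPC and MIPE libraries tested in 8- and 11-point concentration series.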

NIH3T3 [4] = assay: as above; settings: MCC and control cell lines, CellTiter-Glo viability, 72 h; at 44.8 µM (top of the series) unless noted
Summary of the method: as §2

Measured: max response
Further: nearly all actives have a fitted effect of over 60% in size.

C[C@@H]1O[C@@H](O[C@H]2[C@H](Oc3cc(O)c(C(=O)CCc4ccc(O)cc4)c(O)c3)O[C@H](CO)[C@@H](O)[C@@H]2O)[C@H](O)[C@H](O)[C@H]1O
inactive: CRL-7250 2.09% | HEK293 -1.52% | HaCat [1] | KB-3-1 | NIH3T3 [2] | HACAT [3] | NIH3T3 [4]

CC(=O)c1c(C)cccc1O[C@@H]1O[C@H](CO)[C@@H](O)[C@H](O)[C@H]1O
inactive: CRL-7250 1.88% | HEK293 -3.42% | HaCat [1] | KB-3-1 7.75% | NIH3T3 [2] | HACAT [3] | NIH3T3 [4]

CC1(C)CC[C@]2(C(=O)O[C@@H]3O[C@H](CO)[C@@H](O)[C@H](O)[C@H]3O)CC[C@]3(C)C(=CCC4[C@@]5(C)CC[C@H](O[C@@H]6O[C@H](C(=O)O)[C@@H](O)[C@H](O)[C@H]6OC6OC(CO)C(O)C(O)C6O)C(C)(C)C5CC[C@]43C)[C@@H]2C1 (stereo partly drawn)
inactive: CRL-7250 3.56% | HEK293 -12.1% | HaCat [1] | KB-3-1 | NIH3T3 [2] | HACAT [3] inactive [at 9.27 µM] | NIH3T3 [4] inactive [at 9.27 µM]

COC(=O)C1=CO[C@@H](O[C@@H]2O[C@H](CO)[C@@H](O)[C@H](O)[C@H]2O)/C(=C\CO)[C@@H]1CC(=O)OCCc1ccc(O)cc1
inactive: CRL-7250 0.106% | HEK293 2.34% | HaCat [1] | KB-3-1 | NIH3T3 [2] | HACAT [3] inactive [at 17.4 µM] | NIH3T3 [4] inactive [at 17.4 µM]

NC(=O)[C@@H]1CC[C@H](c2ccc(OCc3ccccc3F)cc2)N1
inactive: CRL-7250 -6.02% | HEK293 2.17% | HaCat [1] | KB-3-1 -8.37% | NIH3T3 [2] | HACAT [3] | NIH3T3 [4]

N#Cc1cccc(-c2c[nH]c3ncnc(N4CCOCC4)c23)c1
inactive: CRL-7250 | HEK293 -6.95% | HaCat [1] | KB-3-1 -3.64% | NIH3T3 [2] | HACAT [3] | NIH3T3 [4]

Cn1cc(-c2c[nH]c3ncnc(N4CCOCC4)c23)cn1
inactive: CRL-7250 0.569% | HEK293 -23.9% | HaCat [1] | KB-3-1 | NIH3T3 [2] | HACAT [3] | NIH3T3 [4]

CCCCOc1nc(N)c2c(n1)N(Cc1cccc(CN3CCCC3)c1)CC(=O)N2
inactive: CRL-7250 | HEK293 -3.01% | HaCat [1] | KB-3-1 -3.08% | NIH3T3 [2] | HACAT [3] | NIH3T3 [4]

CC1(C)CC[C@]2(C(=O)O[C@@H]3O[C@H](CO)[C@@H](O)[C@H](O)[C@H]3O)CC[C@]3(C)C(=CCC4[C@@]5(C)CC[C@H](OC6OC(C(=O)O)C(OC7OC(CO)C(O)C(O)C7O)C(O)C6O)C(C)(C)C5CC[C@]43C)C2C1 (stereo partly drawn)
inactive: CRL-7250 0.724% | HEK293 3.09% | HaCat [1] | KB-3-1 | NIH3T3 [2] | HACAT [3] inactive [at 9.27 µM] | NIH3T3 [4] inactive [at 9.27 µM]

CC(=O)/C=C/C1(O)C(C)=CC(=O)CC1(C)C (stereo not drawn)
inactive: CRL-7250 -1.97% | HEK293 -3.4% | HaCat [1] | KB-3-1 -2.68% | NIH3T3 [2] | HACAT [3] | NIH3T3 [4]

O=C(NC1CCN(CC(F)(F)F)CC1)c1ccc(-c2cccc(F)c2)nc1
inactive: CRL-7250 | HEK293 -11% | HaCat [1] | KB-3-1 -3.14% | NIH3T3 [2] | HACAT [3] | NIH3T3 [4]

c1cc(-c2cc(C3CCNCC3)[nH]n2)ccn1
inactive: CRL-7250 -3.47% | HEK293 -20.2% | HaCat [1] | KB-3-1 2.66% | NIH3T3 [2] | HACAT [3] inactive [at 17.4 µM] | NIH3T3 [4] inactive [at 17.4 µM]

COc1ccc(C2OCC3C(c4cc(OC)c5c(c4)OCO5)OCC23)cc1OC (stereo not drawn)
inactive: CRL-7250 3.22% | HEK293 1.08% | HaCat [1] | KB-3-1 -4.07% | NIH3T3 [2] | HACAT [3] inactive [at 17.4 µM] | NIH3T3 [4] inactive [at 17.4 µM]

O=C(O)CC/C=C\C[C@H]1CO[C@@H](c2ccccc2Cl)O[C@H]1c1ccccc1O
inactive: CRL-7250 3.51% | HEK293 -2.35% | HaCat [1] | KB-3-1 3.23% | NIH3T3 [2] | HACAT [3] | NIH3T3 [4]

From PubChem BioAssay (NCATS)
